# Compound activity deposited in PubChem by National Center for Advancing Translational Sciences (NCATS).
# Rango dissoc inh: prevents RanGTP from dissociating the Rango-importin beta complex; O95149+P62826; Biochemical FRET Rango-importin beta, RanGTP-induced dissociation; Potency, µM (series often up to 46.1 µM); 340,000 compounds, 0.071% hits; calls by dose curve; note: nearly all actives have a fitted effect of over 45% in size
#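 Quantitative HTS using a FRET biosensor: 0.1 uM Rango, 0.25 uM importin beta, 0.6 uM Ran, 2 mM GTP, 0.2 uM RCC1 final, PBS with DTT, Tween-20 and BSA. Post-read taken 45 min after Ran addition.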
# Rango-impB inh: prevents formation of the Rango-importin beta complex; Rango CFP/YFP FRET sensor + importin beta, 45 min; Potency, µM (doses to about 92.2 µM); 340,000 compounds, 0.031% hits; AID 540263; calls by dose curve; note: nearly all actives have a fitted effect of over 15% in size
#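 Inhibition scored from the CFP 486 nm/YFP 530 nm FRET ratio 45 min after adding 0.125 microM importin beta to 50 nM Rango biosensor preincubated 5 min with compound (room temperature, PBS with DTT, Tween-20, BSA). No-importin wells as positive control.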
# Tb PFK inh: inhibitors of T. brucei phosphofructokinase; T. brucei PFK, ADP-Glo luminescence; AID 485367; Potency, µM (highest dose often 57.5 µM), actives largely listed as inhibitors; 330,000 compounds, 0.17% hits; O15648; note: nearly all actives have a fitted effect of over 60% in size
#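 In TEA buffer at pH 8.0 with 5 mM MgCl2, enzyme (1.25 nM) converted F6P (0.5 mM) and ATP (0.1 mM) for 45 min at room temperature. ADP product was read by luciferase luminescence.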
# ELG1 DNA repair: ELG1-dependent DNA repair inhibition. 330,000 compounds, 2.3% hits. HEK293T ELG1-luciferase reporter, luminescence, 16 h; DNA damage induced by 5-fluorouridine. Potency, µM (titrated, usually from 46.1 µM), actives largely listed as inhibitors; note: nearly all actives have a fitted effect of over 55% in size
#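 Cells (2,000 per well) received 5-fluorouridine plus test compound or DMSO and were incubated 16 hr at 37 °C, 5% CO2. Luciferase activity was read by luminescence 30 min after ONE-Glo addition; signal suppression marked inhibition of damage-induced ELG1 function.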
# Tb PGK inh: blocks T. brucei phosphoglycerate kinase. P07378. PGK/GAPDH coupled, Kinase-Glo luminescence, 60 min. Potency, µM (highest dose often 57.5 µM), actives largely listed as inhibitors. 380,000 compounds, 0.043% hits. AID 602233; note: nearly all actives have a fitted effect of over 60% in size
#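 Luminescent ATP detection (Kinase-Glo Plus) follows a 60-minute room-temperature incubation, with wells lacking PGK as controls. Buffer: 100 mM TEA (pH 7.6), 5 mM MgCl2, 0.01% Tween-20. Coupling enzyme GAPDH (100 nM final) supplies unstable 1,3-BPG in-well.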
# PKM2 act: increases activity of human pyruvate kinase M2. P14618. purified PKM2, Kinase-Glo ATP luminescence, activation; response scale: 0% is enzyme alone, no compound. Potency, µM (highest dose often 57.5 µM), usual class: activators. 260,000 compounds, 0.34% hits; note: nearly all actives have a fitted effect of over 55% in size
# Target sequence (P14618 whole entry, looked up): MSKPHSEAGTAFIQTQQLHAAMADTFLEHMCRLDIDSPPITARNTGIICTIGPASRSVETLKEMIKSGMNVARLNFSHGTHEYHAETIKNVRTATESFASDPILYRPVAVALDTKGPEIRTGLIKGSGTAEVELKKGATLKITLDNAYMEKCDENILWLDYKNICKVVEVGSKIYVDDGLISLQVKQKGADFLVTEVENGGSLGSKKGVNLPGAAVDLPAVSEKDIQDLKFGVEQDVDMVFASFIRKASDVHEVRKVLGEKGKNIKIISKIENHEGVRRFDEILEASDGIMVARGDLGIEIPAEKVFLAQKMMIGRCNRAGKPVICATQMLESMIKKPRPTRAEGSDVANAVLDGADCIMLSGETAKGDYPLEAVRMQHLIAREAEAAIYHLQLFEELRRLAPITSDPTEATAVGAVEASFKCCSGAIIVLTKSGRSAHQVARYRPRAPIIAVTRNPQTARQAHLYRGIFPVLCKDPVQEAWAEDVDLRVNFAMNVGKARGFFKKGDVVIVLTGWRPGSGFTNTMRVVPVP
#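 Kinase-Glo luminescence reports ATP generated from ADP (0.1 mM) and PEP (0.5 mM) by purified hPK-M2 after 1 h at room temperature, pH 7.2 imidazole buffer; intermediate enzyme activity allows detecting inhibitors and activators.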
# Numbers stand for hits; . = inactive; ? = inconclusive; / = no result shown; [ ] = dose if it differs, or a comment. This is a sample that favours compounds with a hit; in the whole collection about 2.4% have one here. Unless noted, calls come from the whole dose curve; as a rule, active = well fitted curve in the direction sought with a large enough effect; inconclusive = small, poorly fitted or top-dose-only effect, or another doubt; inactive = no such curve, though single readings can be large; an effect the other way counts as inactive or inconclusive.
SMILES,Rango dissoc inh,Rango-impB inh,Tb PFK inh,ELG1 DNA repair,Tb PGK inh,PKM2 act
COc1ccc(O)c(C(=O)c2coc(=N)c(C(=O)Nc3ccc(SC(F)F)cc3)c2)c1,?,?,.,16µM,.,.
Cn1c(=O)c2c(nc(CN3CCc4ccccc4C3)n2Cc2ccccc2)n(C)c1=O,.,.,.,16.4µM,.,.
COc1cc(NS(=O)(=O)c2ccc(NC(=S)NC(=O)/C=C/c3ccco3)cc2)ncn1,.,.,.,.,20µM,.
Clc1ccc(-c2noc(CSc3nnc(-c4ccncc4)n3-c3ccccc3)n2)cc1,.,.,.,16.4µM,.,.
COCCCNc1nc(-c2ccncc2)nc2ccccc12,.,.,.,18µM,.,.
Cc1ccc(Cn2ncc3c(N4CCN(C)CC4)ncnc32)cc1,.,.,.,?,.,.
CCCC(=O)OCC(=O)NCc1ccc(Cl)cc1,.,.,.,.,.,/
CCNC(=O)/C(C#N)=C/c1c(N2CCN(C)CC2)nc2c(C)cccn2c1=O,?,?,.,.,.,/
Cc1ccc(S(=O)(=O)N(C)C)cc1NC(=O)CN1C(=O)NC(Cc2ccccc2)C1=O (stereo not drawn),.,.,.,.,.,/
CCc1ccc(S(=O)(=O)NCCc2cn3cccc(C)c3n2)s1,.,.,.,.,.,.
COc1cccc(CNC(=O)Nc2cccs2)c1,.,?,.,?,.,.
Cc1cccc(OCC(=O)NCC(=O)N/N=C/c2cc(Br)ccc2OCc2ccccc2)c1,.,.,.,26µM,.,.
O=C(Nc1cccc(-n2cccn2)c1)C1CCCN(Cc2cccc(F)c2F)C1 (stereo not drawn),.,.,.,?,.,.
O=C(Nc1ccn(-c2ccccc2)n1)c1ccc(S(=O)(=O)N2CCCCCC2)cc1,.,.,.,5.2µM,.,.
CCCCCn1nc(C(=O)N2CCc3ccccc32)c2ccccc2c1=O,.,.,.,11.2µM,.,/
CCOc1ccc(NC(=O)N(C)CCc2c(C)nn(C)c2C)cc1,/,/,/,/,.,/
O=C(/C=C1\NC2(CCCC2)Cc2ccccc21)C(=O)N/N=C/c1ccc(O)c(O)c1,.,.,.,23µM,.,.
O=S(=O)(Nc1ccc2c(c1)OCCO2)c1c(F)cccc1F,.,.,.,.,.,.
CCC(NC(=O)OC(C)(C)C)C(=O)Oc1ccc2c3c(c(=O)oc2c1)CCC3 (stereo not drawn),12µM,?,.,.,.,.
O=C(NC1CC(=O)N(c2cccc(F)c2)C1)c1ccc(S(=O)(=O)N2CCCCC2)cc1 (stereo not drawn),/,/,/,/,.,/
Cc1onc(-c2ccccc2Cl)c1C(=O)Nc1ccc(OCC(=O)N2CCOCC2)cc1,.,.,.,9.2µM,.,.
c1ccn2cc(C34CC5CC(CC(C5)C3)C4)nc2c1,.,.,.,.,.,.
N=c1ccn(Cc2c(Cl)cccc2Cl)cc1,.,.,.,12µM,.,.
O=C(NCCC1=CCCCC1)c1ccc2c(c1)N(Cc1cccc(Cl)c1)C(=O)c1ccccc1S2=O (stereo not drawn),/,/,/,/,.,/
O=C(NCCc1ccncc1)c1ccc2nc(Cc3cccc(Cl)c3)oc2c1,.,.,.,.,.,.
SMILES,Rango dissoc inh,Rango-impB inh,Tb PFK inh,ELG1 DNA repair,Tb PGK inh,PKM2 act
CCCc1nn2c(=O)cc(COC(=O)c3ccccc3NC(=O)C3CCCCC3)nc2s1,/,/,/,/,.,/
Cc1nc(C)c(-c2ccc(SCC(=O)Nc3ccc(F)cc3F)nn2)s1,?,.,.,18µM,.,.
CCOC(=O)c1c(C)[nH]c(C)c1C(=O)CSc1nc2ccccc2c(=O)n1-c1ccccc1C,.,.,.,23µM,.,.
O=C(CSc1nccn1Cc1ccc(F)cc1)Nc1ccc(F)cc1F,.,.,.,23µM,.,.
O=C(Nc1ccc(OCC(=O)N2CCOCC2)cc1)c1cncc(Br)c1,.,.,.,9.2µM,.,.
COc1ccc2c(c1OC)OCC2C (stereo not drawn),.,.,/,/,.,/
Cc1ccccc1C(=O)N1CCN(c2ccc(NC(=O)Cc3ccccc3)cc2)CC1,.,.,.,18µM,.,.
O=C(O)COc1ccc2c(c1)O/C(=C\c1cccs1)C2=O,?,?,.,.,.,.
COc1ccc2cc(CO)c3cc(OC)c(OC)cc3c2c1,.,.,.,8.2µM,.,/
CC(=O)Oc1ccc2c3c(c(=O)oc2c1)CCCC3,21µM,?,.,.,.,.
COc1ccc(OC)c(CNC(=O)Cc2ccc(NC(=O)N3CCSc4ncccc43)cc2)c1,/,/,/,/,.,/
COc1ccc(NS(=O)(=O)c2ccc3c(c2)OCCO3)cc1OC,.,.,.,2.3µM,.,/
CCCn1nc(C(=O)NC2CCCC2)c2ccccc2c1=O,.,.,.,?,.,/
Cc1cnc(C(=O)OC(C)C(=O)Nc2ccccc2-c2ccccc2)cn1 (stereo not drawn),.,.,.,.,.,/
O=C(Nc1ccc(Oc2ccccc2)cc1)C1CCN(c2c3c(nc4ncnn24)CCC3)CC1,.,.,.,16µM,.,.
COc1ccccc1NC(=O)CSc1nccn1Cc1ccc(F)cc1,?,.,.,.,.,.
Cc1cc(C(=O)N/N=C/c2cc(Br)cc(Br)c2OC(=O)c2cccc(F)c2)n[nH]1,3.66µM,?,.,?,.,.
COc1ccc(S(=O)(=O)Nc2ccc3c(c2)OCO3)cc1OC,.,?,.,.,.,.
O=C(NC1CCCCC1)C(c1cccnc1)N(C(=O)CCl)c1cccc(Cl)c1 (stereo not drawn),.,.,.,20.6µM,.,.
CN(C)CCNC(=O)CCCN1C(=O)c2cccnc2Oc2ccc(Cl)cc21,/,/,/,/,.,/
COc1ccc(CNC(=O)CC(c2ccc(OC)c(OC)c2)N2Cc3ccccc3C2=O)cc1 (stereo not drawn),/,/,/,/,.,/
Cc1ccc2nc(Nc3nc(-c4ccccc4)cc(=O)[nH]3)nc(C)c2c1,.,.,.,.,.,.
COc1cc(NC(=O)c2csc(-c3ccncc3)n2)cc(C(=O)Nc2cccc(C(F)(F)F)c2)c1,.,.,.,5.17µM,.,.
O=C(c1ccco1)N1CCN(c2ncccn2)CC1,.,.,.,?,.,.
COc1ccc(-c2sc3ccc(OC)cc3c2-c2ccc(O)cc2)cc1,.,.,.,23µM,.,/
CCN(C[C@H]1N[C@@](CC)(C(=O)OC)[C@H]2C(=O)N(Cc3ccccc3)C(=O)[C@@H]12)C(=O)c1ccc(F)cc1,.,.,.,16µM,.,/
CC(=O)Nc1sc(N/N=C\c2ccc(O)cc2)nc1-c1cccs1,.,.,.,?,.,22µM
